In PubChem BioAssay AID1814 (Broad Institute, 2009) one finds activity score data, which are given here for 105 compounds.

Molecules are shown by their SMILES. Hit rate of the full screen: of about 300,000 compounds, about 22,000 (7.3%) were called active. Not shown: some 2% with an inconclusive outcome. Cut-off read from the data, not from the text of the source: active = activity score below about -60%; inconclusive = mostly about -28% to -61%; inactive = positive scores. The entries come from a sample that favours actives as a whole.

This experiment can be described thus: Activators via SNCA 5'UTR binding, MLPCN (AID 1814). Particulars: alpha-synuclein 5'UTR reporter, activators screen; stronger effect = lower value; tested at 7.5 µM.
Regarding `Cc1ccsc1/C=C1\SC(N2CCOCC2)=NC1=O`, the activity score is -73% (active).

On to `O=C(NCCC1=CCCCC1)c1ccc(Cl)c([N+](=O)[O-])c1`, for which the activity score is -108% (active).

Take `CNc1nc2c(C)cccn2c(=O)c1C=Nc1ccc(OC)cc1`: the activity score is -108% (active).

Consider `CCn1nnnc1SCC(=O)c1ccc(C)cc1C`, for which the activity score is -81% (active).

Consider `OCCN1CCN(C(=S)c2ccc(-c3ccccc3)cc2)CC1`, for which the activity score was 88% (inactive).

In the case of `Oc1ccc(Br)cc1/C=N/Nc1ccccn1`, the activity score is 66.4% (inactive).

For the compound `O=C(c1ccc(Cl)cc1)c1cnc(Nc2ccccc2)s1`, the activity score was -159% (active).

Regarding `O=C(N/N=C/c1ccc(Cl)c(Cl)c1)c1ccc2nc[nH]c2c1`, the activity score was -191% (active).

Turning to `O=C(Nc1ccccc1Cl)Nc1cccc2cccnc12`, the activity score was -162% (active).

`O=C(Nc1ccc2c(c1)OCO2)C1CC(c2c(F)cccc2Cl)=NO1` (stereo not given): the activity score is -147% (active).

Take `O=C1C(C=NCC2CCCO2)=C(O)c2ccccc21` (stereo not given): the activity score was -95.6% (active).

As to `COc1cc(/C=C2/C(=O)ON=C2C)ccc1OCc1ccccc1F`, the activity score was -183% (active).

Consider `Cc1ccc(NC(=O)Nc2nnc(-c3ccncc3)s2)cc1`, for which the activity score was -68% (active).

As to `OCCCNc1nccc(-c2cc(Nc3cccc(Cl)c3)ncn2)n1`, the activity score is 73.3% (inactive).

`Cc1ccc(-c2csc(NC(=O)Cc3cccs3)n2)cc1C`: the activity score was -200% (active).

On to `CCc1nnc(NC(=O)c2cccs2)s1`, for which the activity score was -125% (active).

For `Cc1ccc(F)c(NC(=O)CCc2ccccc2)c1`, the activity score was -92.3% (active).

For the compound `Fc1ccc2nc(N3CCCCC3)sc2c1`, the activity score was -129% (active).

Regarding `COc1ccc(OCc2cc(C(=O)N3CCCC3)no2)c2ccccc12`, the activity score is -148% (active).

`COc1ccc(-c2nc3n(c2Br)CCC3)cc1`: the activity score was -122% (active).

Regarding `Clc1cccc(Cl)c1Cn1nnc(-c2cccs2)n1`, the activity score is -162% (active).

For `Cc1ccc(S(=O)(=O)/N=C(/Nc2ccccn2)c2ccc(Cl)cc2)cc1`, the activity score was -118% (active).

On to `COc1cccc(C(=O)Nc2cc3c(cc2Br)OCCCO3)c1`, for which the activity score is -98.2% (active).

As to `COc1ccc(C(=O)NC2=NCCS2)c(OC)c1`, the activity score was -111% (active).

For `Cc1cccc(N=Nc2c(O)[nH]c3ccc(F)cc23)c1`, the activity score is -147% (active).

For `CCN(CC)C(=O)c1sc2nc(-c3ccccc3)ccc2c1N`, the activity score is -178% (active).

With `CCOc1ccc(C2c3[nH]c4ccccc4c3CCN2Cc2cn(CC)nc2C)cc1` (stereo not given), the activity score is -101% (active).

Turning to `CC1CCN(C(=S)c2ccc(-c3ccc(Cl)cc3Cl)o2)CC1`, the activity score is -91.3% (active).

As to `CCc1cc(C(N)=O)c(NC(=O)c2ccc(OC)cc2)s1`, the activity score is -174% (active).

Regarding `CSc1nccc(NC(=O)c2ccc(C(C)(C)C)cc2)n1`, the activity score is -147% (active).

For the compound `CC(=O)Nc1cccc(-c2cnc3ccccc3n2)c1`, the activity score is -207% (active).

Regarding `Cc1ccnc2nc(C(=O)Nc3nnc(-c4ccccc4)o3)nn12`, the activity score was -72% (active).

Regarding `O=C(Nn1cnc2ccccc2c1=O)c1ccc(F)cc1Cl`, the activity score is -87.1% (active).

Regarding `O=C(c1cccs1)N1CCCC(c2nc(-c3ccc(F)cc3)no2)C1` (stereo not given), the activity score is -91.6% (active).

With `O=C(NC1CCCCC1)c1cc(C2CC2)on1`, the activity score is -78% (active).

Consider `O=C(OCc1ccccc1F)c1ccc2c(c1)OCCO2`, for which the activity score was -210% (active).

For the compound `COCCn1c(=NC(=O)c2ccccc2[N+](=O)[O-])sc2cc(S(C)(=O)=O)ccc21`, the activity score is -151% (active).

`Cc1ccc(-c2noc(C3CCCN(C(=O)c4cccc(Cl)c4)C3)n2)o1` (stereo not given): the activity score was -109% (active).

Consider `CSCc1ccc(C(=O)Nc2cc(C)cc(C)c2)cc1`, for which the activity score is -126% (active).

Turning to `COC(=O)Cc1[nH]n(-c2nc3ccccc3s2)c(=O)c1C(C)=Nc1ccc(OC)cc1`, the activity score was 68.9% (inactive).

For the compound `Cc1cc(/C=N/NC(=O)c2cccnc2)c(C)n1CC(C)C`, the activity score was -116% (active).

Take `COc1ccccc1OCC(=O)O/N=C(\N)c1ccccn1`: the activity score is -121% (active).

Take `S=C(Nc1cccc(Cl)c1)Nc1ccc2cn[nH]c2c1`: the activity score is -89.3% (active).

Regarding `Nc1[nH][nH]c(=O)c1N=Nc1ccc2c(c1)OCO2`, the activity score is -112% (active).

Regarding `CNC(C)C#Cc1ccc2sc3cc(OC)c(OC)cc3c(=O)c2c1` (stereo not given), the activity score was -277% (active).

In the case of `Cc1nn(C(=O)c2ccoc2C)c(N)c1-c1ccccc1`, the activity score was -109% (active).

Take `c1ccc(-n2ncc3c2ncn2c(C4CCCCC4)nnc32)cc1`: the activity score is -128% (active).

Turning to `NC(=O)COc1ccc(C23CC4CC(CC(C4)C2)C3)cc1`, the activity score is -101% (active).

Take `COc1ccccc1-c1nnc(-c2ccc(F)cc2)o1`: the activity score is -122% (active).

As for `NC(=O)c1ccccc1N=Cc1ccc2ccccc2c1`, the activity score is -211% (active).

As for `Cc1ccc(-c2nn(-c3cccc(F)c3)cc2CNCCc2ccncc2)o1`, the activity score is -74% (active).

As to `O=C(Cc1ccc(Br)cc1)N1CCN(c2ccccn2)CC1`, the activity score is -73.7% (active).

Turning to `CCOc1ccc(NC(=O)Nc2cc(C)on2)cc1`, the activity score is -128% (active).

On to `CC(C)CNC(=O)C(=O)Nc1ccc(N(C)C)cc1`, for which the activity score is -159% (active).

Regarding `CCc1c(C)c2ccc(OC3CCCCC3=O)cc2oc1=O` (stereo not given), the activity score was -133% (active).

With `Clc1ccc(N/N=C/c2cccs2)nn1`, the activity score is -131% (active).

With `CCOc1ccc(/C=N/NC(N)=S)cc1`, the activity score is -63.3% (active).

Consider `Oc1oc(-c2ccccc2Br)nc1/C=N/c1ccccn1`, for which the activity score was -124% (active).

As to `COc1ccc2c(c1)O/C(=C\c1ccccc1O)C2=O`, the activity score was -94.2% (active).

`CC(C)Cc1cc(C(=O)NCCc2ccccc2)no1`: the activity score is -169% (active).

`COc1cc(OC)cc(-c2nc(=S)n3ccsc3n2)c1`: the activity score is -77.6% (active).

Take `COc1cccc(C(=O)NNC(=O)c2cccc(F)c2)c1`: the activity score was -79.5% (active).

For `Cc1cccc(OC(=O)c2sc3ncn(C)c(=O)c3c2C)c1`, the activity score is -210% (active).

`Cc1ccc(-c2nc(-c3ccncc3)no2)c(C)c1`: the activity score is -108% (active).

For `COc1ccc(/C=C/C(=O)Nc2c(C)nn(C)c2C)cc1COc1ccc(Br)cc1`, the activity score was 50.9% (inactive).

`O=C(c1ccc(Cl)cc1)N1N=C(c2ccccn2)CC1(O)C(F)(F)F` (stereo not given): the activity score was 68.6% (inactive).

`COc1ccc(NC(=S)N2N=CCC2c2ccccc2)cc1` (stereo not given): the activity score was -137% (active).

With `CCc1ccc(Oc2coc3cc(OC(=O)c4cc5ccccc5oc4=O)ccc3c2=O)cc1`, the activity score is -67% (active).

With `CCCCC(=O)Nc1ccc2c(c1)OCCO2`, the activity score was -102% (active).

Take `O=C(NCc1ccccn1)c1cc2ccccc2oc1=O`: the activity score is -79.8% (active).

For the compound `CC(=O)Nc1ccc(/C=N/NC(=O)c2cccs2)cc1`, the activity score was -159% (active).

For the compound `COc1ccc2nc(Nc3nc(-c4ccncc4)cs3)sc2c1`, the activity score was -122% (active).

With `Cc1nc(-c2ccccc2)sc1C1(C)CC(c2cccnc2)=NO1` (stereo not given), the activity score is -91.2% (active).

As for `Cc1ccc(NC(=O)c2ccc(Oc3ncccn3)cc2)cc1`, the activity score is -124% (active).

As to `Cc1ccccc1-n1c(C)cc(/C=C2\NC(=O)NC2=O)c1C`, the activity score is -131% (active).

Take `COc1ccccc1N1CCN(C(=O)CSc2ncnc3c2cnn3-c2ccc(C)c(C)c2)CC1`: the activity score was -144% (active).

Regarding `Cc1n[nH]c(C)c1S(=O)(=O)N1CCCC(C(=O)Nc2ccc(Br)cc2)C1` (stereo not given), the activity score is -116% (active).

Turning to `O=C(/C=C/c1ccco1)Nc1ccc(Oc2ccccc2)cc1`, the activity score is -217% (active).

For the compound `Clc1ccc(-c2csc(-c3ccncc3)n2)cc1`, the activity score was -135% (active).

In the case of `COc1cc(NC(=O)Nc2ccc(C)cc2)cc([N+](=O)[O-])c1`, the activity score was -141% (active).

Turning to `CC(=O)Nc1ccc(NC(=O)COc2ccccc2C(=O)Nc2cccc(Cl)c2Cl)cc1`, the activity score is 41.1% (inactive).

For `CC(Cc1cccs1)NC(=O)c1cccc(Cl)c1` (stereo not given), the activity score was -95.5% (active).

As for `Cc1ccccc1Nc1nc(-c2cccnc2)cs1`, the activity score is -179% (active).

With `COc1cc2c(cc1/C=C1/NC(=O)N(c3ccccc3)C1=O)OCO2`, the activity score was -142% (active).

As for `O=C1Oc2ccccc2C(=O)/C1=C/c1ccccc1O`, the activity score is -96.6% (active).

Take `COc1ccc(N2CCN(C(=O)c3cccs3)CC2)cc1`: the activity score was -69.4% (active).

In the case of `CN(C)CCCN(C(=O)c1ccc(S(=O)(=O)N2CCCc3ccccc32)cc1)c1nc2ccc(F)cc2s1`, the activity score was 74.2% (inactive).

On to `CCCCCOc1ccc(CSC2=NCCN2)cc1[N+](=O)[O-]`, for which the activity score was -150% (active).

Take `O=C(Nc1cccnc1Cl)c1cc(-c2ccccc2O)on1`: the activity score is -179% (active).

Consider `O=C(/C=C/c1ccc([N+](=O)[O-])o1)NNC(=O)c1ccc(F)cc1`, for which the activity score is -94.3% (active).

As to `CCCCCc1ccc(-c2ccc(OCC)cc2)nc1`, the activity score was 79.7% (inactive).

Consider `O=C(Nc1ccccc1)c1cc2ccccc2[nH]1`, for which the activity score was -180% (active).

In the case of `O=C(Nc1ccc(Oc2ccccc2)cc1)c1ccco1`, the activity score was -119% (active).

As for `O=C(CC1CCCCC1)NCc1ccc(F)cc1`, the activity score is -72.4% (active).

As to `Cc1ccc(CN2C(=O)N/C(=C/c3cc(C)n(-c4ccccn4)c3C)C2=O)cc1`, the activity score was -88.6% (active).

As for `CC(=O)Nc1cccc(C(=O)OCC(=O)NCc2cc(C)c(O)c(C)c2)c1`, the activity score was -62.5% (active).

`CCS(=O)(=O)n1nc(-c2ccccc2)nc1SCc1ccccc1`: the activity score is -118% (active).

Regarding `COc1cc(CN2CCC(C(N)=O)CC2)ccc1OCc1ccccc1`, the activity score is -111% (active).

For the compound `CCn1c(CNc2ccc(OC)cc2)nnc1SCC(=O)c1ccc(OC)cc1`, the activity score is -63.6% (active).

For `Cc1c(C(=O)Nc2ccccn2)oc2ccc(Br)cc12`, the activity score is -122% (active).

Turning to `Cc1cc(C)c2nc(NC(=O)C3CCCO3)sc2c1` (stereo not given), the activity score is -107% (active).

Take `COc1ccccc1Nc1ncnc2c1oc1ccccc12`: the activity score is -147% (active).

As for `C/C(=N\NC(=O)c1nc(C)cc(C)n1)c1ccccc1`, the activity score is -137% (active).

Turning to `CC(C)n1cnc2c(Nc3cccc(Cl)c3)nc(N(CCO)CCCO)nc21`, the activity score was 64.7% (inactive).

Consider `NNc1nc2c(Cl)cccc2s1`, for which the activity score was -119% (active).
